# Laboratory results as given in PubChem BioAssay (NCI).
# Compounds without any hit were thinned out: in the full panel of roughly 83,000, 20% have a hit.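 Method: cells in 96-well plates; compound added at one concentration; 48 h incubation; percent growth measured; values under 10 scored active.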 Unmarked numbers belong to inactive results. Activity calls are given as the source filed them.
# Tests used:
# Experiment in all cases: NCI-60 one-dose screen, 48 h (100 = growth as untreated, 0 = no growth, -100 = all killed)
# Conditions in all cases: 10 µM unless noted
# [1] = system: NCI-H23 lung
# [2] = system: NCI-H322M lung
# [3] = system: HOP-62 NSCLC
# [4] = system: NCI-H460 lung
# [5] = system: HOP-92 NSCLC
# [6] = system: NCI-H522 lung
# [7] = system: A549/ATCC NSCLC
# [8] = system: 786-0 renal
# [9] = system: COLO 205 colon
SMILES,growth [1],growth [2],growth [3],growth [4],growth [5],growth [6],growth [7],growth [8],growth [9]
CC[C@H](C)[C@H](NC(=O)[C@H]1CCCCN1C)C(=O)N(C)[C@H](CC(=O)c1nc(C(=O)N[C@@H](Cc2ccccc2)C[C@H](C)C(=O)O)cs1)C(C)C,93.2%,107%,77%,91%,49%,-9.54% (active),94.8%,89.7%,82.8%
COC(C(=O)[C@@H](O)[C@@H](C)O)[C@@H]1Cc2cc3cc(O[C@H]4C[C@@H](O[C@H]5C[C@@H](O)[C@H](O)C(C)O5)[C@H](O)C(C)O4)c(C)c(O)c3c(O)c2C(=O)[C@H]1O[C@H]1C[C@@H](O[C@H]2C[C@@H](O[C@H]3C[C@@H](O)[C@@H](O)C(C)O3)[C@@H](O)C(C)O2)[C@H](O)C(C)O1 (some centres not stated),-0.735% (active),–,-4.46% (active),7.75% (active),13.3%,-23.7% (active),2.42% (active),-1.51% (active),-43.3% (active)
CCOC(=O)C(Cc1ccc(N(CCCl)CCCl)cc1)NC(=O)C(CC(C)C)NC(C)=O (configuration not stated),17.1%,97.1%,41%,1.65% (active),24.6%,-73.1% (active),49.4%,9.46% (active),-29.3% (active)
COc1ccc(N(CC(=O)NCCC[Te]c2ccccc2)C(=O)CNC(=O)OC(C)(C)C)cc1,-15.5% (active),-6.97% (active),1.88% (active),-23.9% (active),-19.9% (active),-0.481% (active),-9.26% (active),73.3%,86.9%
Clc1cccc(NCOOC2(OOCNc3cccc(Cl)c3)CCCCC2)c1,43.6%,73.7%,49.5%,77.2%,-46.3% (active),14.7%,3.1% (active),10.8%,96.6%
COC(=O)N[C@H]1CCc2c(Br)c(OC)c(OC)c(OC)c2-c2ccc(SC)c(=O)cc21,31.3%,28%,29.7%,-14.1% (active),-0.443% (active),8.44% (active),–,10.9%,-52.5% (active)
N#Cc1c(Br)n(C2OC(CO)C(O)C2O)c2ncnc(N)c12 (configuration not stated),74.4%,81%,101%,34%,52.7%,60.5%,13.4%,89.1%,18.2%
N#C[Se]CCN1C(=O)c2ccccc2C1=O,39.4%,24.4%,26.4%,15.8%,-3.49% (active),20.2%,30.6%,52%,61.6%
CN(C)C(=O)Oc1ccccc1-c1ccccc1,102%,111%,98.6%,109%,95.7%,101%,87.7%,106%,103%
COc1ccc2c(c1)c(-c1nc(-c3c[nH]c4ncccc34)cs1)cn2CCCCN1CCCCC1,1.32% (active),-20.2% (active),-75.5% (active),-69.8% (active),20.5%,-68.8% (active),-65.9% (active),-90% (active),-76.2% (active)
COC(=O)[C@@H](C)C[C@H](Cc1ccccc1)NC(=O)c1nc([C@@H](C[C@H](C(C)C)N(C)C(=O)[C@@H](NC(=O)[C@H]2CCCCN2C)C(C)C)OC(C)=O)sc1C(C)C,24.6%,38.1%,11.8%,5.54% (active),30.6%,-9.43% (active),–,-6.11% (active),-61.5% (active)
COC(=O)[C@@]1(C)CC[C@]2(C)CC[C@]3(C)C4=CC=C5C(=CC(=O)C(O)=C5C)[C@]4(C)CC[C@@]3(C)[C@@H]2C1,-72.6% (active),-95.3% (active),-90.6% (active),-83% (active),-86.7% (active),-78.3% (active),-92.9% (active),-90% (active),-77.2% (active)
Cc1ccc(S(=O)(=O)C(Cl)(Cl)Cl)cc1,98.3%,105%,90.2%,104%,82.3%,76.2%,77.2%,88.5%,99.4%
Cc1cc(N(CCCl)CCCl)ccc1/C=N\NC(=O)c1ccncc1,87.8%,113%,79.4%,25.9%,97%,101%,78.4%,82.5%,98%
Nc1c(F)cc(-c2nc3cc(F)ccc3[se]2)cc1Br,17.4%,46.9%,39.8%,3.18% (active),49.7%,67.1%,22.5%,95.4%,5.84% (active)
COc1ccc(/C=C\c2cc(OC)c(OC)c(OC)c2)c(NS(=O)(=O)c2ccc(Cl)cc2)c1O,21.8%,40.8%,49.8%,8.23% (active),48.3%,-36% (active),16.7%,25.5%,20.9%
C/C(CC(C)(C)N1CC1)=N\NC(=O)Nc1cccc2ccccc12,68%,81.2%,62.5%,42.9%,24.2%,48.7%,63%,70.4%,52.3%
CC(C)(C)N1CC1C#N (configuration not stated),99.5%,96.3%,105%,105%,105%,96%,105%,98.6%,98.7%
CC[C@H](C)[C@H](NC(=O)c1cccn1C)C(=O)N(C)[C@H](C[C@@H](OC(C)=O)c1nc(C(=O)N[C@@H](Cc2ccccc2)C[C@H](C)C(=O)OC)cs1)C(C)C,22.8%,37.6%,10.1%,6.58% (active),22.4%,-19.3% (active),14.4%,12.7%,-69.7% (active)
Clc1ccc(CO/N=C(\Cn2ccnc2)c2ccc(Cl)cc2Cl)c(Cl)c1,-16.5% (active),21.6%,107%,-32.5% (active),-31.9% (active),-45.2% (active),7.85% (active),-45.3% (active),105%
O=C1NC(=O)C(=Cc2ccc(OCCCCC3CCCCC3)c(Cl)c2)C(=O)N1,96.7%,105%,89.7%,93.8%,87.4%,81.1%,–,88.2%,112%
ClCCN(CCCl)c1ccc(OCc2ccccc2)cc1,58.7%,102%,54.8%,20.3%,57.3%,75.1%,45.7%,19%,75.9%
CC(=O)[O][Hg][c]1c(N)c(C)cc(C)c1F,48.6%,85.1%,59.5%,43.8%,12.1%,-42.2% (active),84.7%,-31.7% (active),-16.6% (active)
NC1CC2CCCCC2CC1(O)c1ccccc1 (configuration not stated),94.7%,103%,106%,103%,88.6%,97.8%,99.3%,99.6%,106%
Cc1c2cc(Cl)c3ccccc3c2c[n+]2ccccc12,47.8%,31.3%,12.3%,55.7%,75.4%,17.1%,40.5%,16.1%,56.1%
CCCC(C)C1(CC)C(=O)NC(=O)N(C)C1=O (configuration not stated),100%,100%,85.1%,106%,92%,80.7%,79.1%,94.3%,99.6%
C/C=C(\C)C(=O)O[C@@H]1C(O)[C@H]2OC(COC(=O)CCC(=O)CCCCCC[C@H](CCCCC)O[C@@H]3OC(C)[C@H](OC(C)=O)C(O)[C@H]3O2)[C@H]1OC(=O)/C=C/c1ccccc1 (some centres not stated),37.1%,27%,-2.42% (active),15.9%,-11.4% (active),20.9%,20.2%,5.52% (active),-2.63% (active)
COc1ccc(/C=C\c2cc(OC)c(OC)c(OC)c2)c(NS(=O)(=O)c2ccc(F)cc2)c1O,27.4%,–,71.3%,5.54% (active),43.3%,-18.6% (active),23.9%,18.4%,0.893% (active)
